Assay results: PubChem BioAssay (NCATS)
Results filed as inconclusive are left out. The source made the active and inactive calls. Calls follow the shape of the dose curve; as a rule, active = well fitted curve in the direction sought with a large enough effect; inconclusive = small, poorly fitted or top-dose-only effect, or another doubt; inactive = no such curve, though single readings can be large; an effect the other way counts as inactive or inconclusive. Residues, ends and D or L forms follow the SMILES beside them. *: point of attachment. Cbz = O=C(OCc1ccccc1)*

Key:
[1] = Quantitative High-Throughput drug screen in 47 multiple myeloma cell lines against the NCATS MIPE library collection: ARD_JJKsccE7 cell viability assay (AID 1918929)
Procedure, shortened: (§1)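 We plated 500 myeloma cells per well, pinned in MIPE 4.0 compounds, and incubated for 48 hours at 37C. ATP was then quantified with CellTiter-Glo, with DMSO and media-only wells defining 100% and 0%.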

[2] = Quantitative High-Throughput drug screen in 47 multiple myeloma cell lines against the NCATS MIPE library collection: Karpas620_DSMZ cell viability assay (AID 1918959); also: nearly all actives have a fitted effect of over 30% in size
Procedure, shortened: (§2)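 Luminescent ATP measurement with CellTiter-Glo gives viability, scaled between DMSO-only wells (100%) and media-only wells (0%). Cells, 500 per well, faced library compounds for 48 hours at 37C.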

[3] = Quantitative High-Throughput drug screen in 47 multiple myeloma cell lines against the NCATS MIPE library collection: KMM1_JCRB cell viability assay (AID 1918960); also: nearly all actives have a fitted effect of over 30% in size
Procedure, shortened: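 ATP readout (CellTiter-Glo), 48 h drug incubation, 37 °C/5% CO2, 500 cells per well; normalisation to DMSO (100%) and media-only (0%) controls.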

[4] = Quantitative High-Throughput drug screen in 47 multiple myeloma cell lines against the NCATS MIPE library collection: Karpas417_ECACC cell viability assay (AID 1918961); conditions: Karpas417 myeloma viability, CellTiter-Glo ATP luminescence, 48 h; viability (% of DMSO): at 45.8 µM (top of the series)
Procedure, shortened: (§3)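 Steps: seed 500 cells per well; pin-transfer MIPE 4.0 library; incubate 48 h at 37C, 5% CO2, humidified; add CellTiter-Glo, 5 min room temperature; read luminescence.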

[5] = Quantitative High-Throughput drug screen in 47 multiple myeloma cell lines against the NCATS MIPE library collection: JIM3_ECACC cell viability assay (AID 1918963; also: nearly all actives have a fitted effect of over 35% in size)
Procedure, shortened: as §2

[6] = Quantitative High-Throughput drug screen in 47 multiple myeloma cell lines against the NCATS MIPE library collection: INA6_PLB cell viability assay (AID 1918965; also: nearly all actives have a fitted effect of over 55% in size)
Procedure, shortened: as §3

[7] = Quantitative High-Throughput drug screen in 47 multiple myeloma cell lines against the NCATS MIPE library collection: H1112_PLB cell viability assay (AID 1918967; also: nearly all actives have a fitted effect of over 30% in size)
Procedure, shortened: as §1

[8] = Quantitative High-Throughput drug screen in 47 multiple myeloma cell lines against the NCATS MIPE library collection: Karpas25_ECACC cell viability assay (AID 1918968; also: nearly all actives have a fitted effect of over 35% in size)
Procedure, shortened: as §1

[9] = Quantitative High-Throughput drug screen in 47 multiple myeloma cell lines against the NCATS MIPE library collection: KMS27_JCRB cell viability assay (AID 1918970); conditions: KMS27 myeloma cells, CellTiter-Glo ATP viability, 48 h; viability (% of DMSO): at 45.8 µM (top of the series); also: nearly all actives have a fitted effect of over 30% in size
Procedure, shortened: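 KMS27_JCRB myeloma cells, 500 per well, exposed 48 h at 37 C, 5% CO2 to MIPE 4.0 compounds. Viability from ATP by CellTiter-Glo luminescence, normalized to DMSO (100%) and medium-only (0%) wells.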

[10] = Quantitative High-Throughput drug screen in 47 multiple myeloma cell lines against the NCATS MIPE library collection: KMS12BM_JCRB cell viability assay (AID 1918971); also: nearly all actives have a fitted effect of over 35% in size
Procedure, shortened: (§4)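 CellTiter-Glo luminescence (ATP) after 48 h compound exposure, 37C/5% CO2; 500 cells/well; MIPE 4.0 approved/investigational drugs pinned in; DMSO = 100%, media only = 0% viability.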

[11] = Quantitative High-Throughput drug screen in 47 multiple myeloma cell lines against the NCATS MIPE library collection: KMS12PE_JCRB cell viability assay (AID 1918972); also: nearly all actives have a fitted effect of over 30% in size
Procedure, shortened: as §3

[12] = Quantitative High-Throughput drug screen in 47 multiple myeloma cell lines against the NCATS MIPE library collection: MOLP8_DSMZ cell viability assay (AID 1918977); also: nearly all actives have a fitted effect of over 45% in size
Procedure, shortened: (§5)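 Inhibition of viability over 48 h was scored by ATP content (CellTiter-Glo) in 500-cell wells. Zero and full viability were defined by media-only and DMSO-only wells.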

[13] = Quantitative High-Throughput drug screen in 47 multiple myeloma cell lines against the NCATS MIPE library collection: NCIH929_DSMZ cell viability assay (AID 1918978); also: nearly all actives have a fitted effect of over 35% in size
Procedure, shortened: as §5

[14] = Quantitative High-Throughput drug screen in 47 multiple myeloma cell lines against the NCATS MIPE library collection: KHM11_PLB cell viability assay (AID 1918962); also: nearly all actives have a fitted effect of over 35% in size
Procedure, shortened: as §2

[15] = Quantitative High-Throughput drug screen in 47 multiple myeloma cell lines against the NCATS MIPE library collection: JIM1_ECACC cell viability assay (AID 1918964)
Procedure, shortened: as §1

[16] = Quantitative High-Throughput drug screen in 47 multiple myeloma cell lines against the NCATS MIPE library collection: JJN3_DSMZ cell viability assay (AID 1918966; also: nearly all actives have a fitted effect of over 50% in size)
Procedure, shortened: as §1

[17] = Quantitative High-Throughput drug screen in 47 multiple myeloma cell lines against the NCATS MIPE library collection: KMS20_JCRB cell viability assay (AID 1918973); also: nearly all actives have a fitted effect of over 45% in size
Procedure, shortened: as §1

[18] = Quantitative High-Throughput drug screen in 47 multiple myeloma cell lines against the NCATS MIPE library collection: KMS26_JCRB cell viability assay (AID 1918975); also: nearly all actives have a fitted effect of over 45% in size
Procedure, shortened: as §4

[19] = Quantitative High-Throughput drug screen in 47 multiple myeloma cell lines against the NCATS MIPE library collection: MMM1_PLB cell viability assay (AID 1918976); also: nearly all actives have a fitted effect of over 35% in size
Procedure, shortened: as §5

[20] = Quantitative High-Throughput drug screen in 47 multiple myeloma cell lines against the NCATS MIPE library collection: KMS21BM_JCRB cell viability assay (AID 1918974); conditions: ATP luminescence, 48 h; viability: at 45.8 µM (top of the series)
Procedure, shortened: as §1
Potency is read from the fitted curve at half-maximal effect.

Row | SMILES | Potency [1] | Potency [2] | Potency [3] | Potency [4] | Potency [5] | Potency [6] | Potency [7] | Potency [8] | Potency [9] | Potency [10] | Potency [11] | Potency [12] | Potency [13] | Potency [14] | Potency [15] | Potency [16] | Potency [17] | Potency [18] | Potency [19] | Potency [20]
1 | O=C(O)C(=O)Nc1cccc(C2=NN=N[N]2)c1 | inactive | inactive | inactive | inactive | inactive | inactive | inactive | inactive | inactive | inactive | inactive | inactive | inactive |  |  |  |  |  |  | 
2 | C=CCNC1=C2C[C@@H](C)C[C@H](OC)[C@@H](O)[C@@H](C)C=C(C)[C@H](OC(N)=O)[C@@H](OC)C=CC=C(C)C(=O)NC(=CC1=O)C2=O | 93.5 nM (active) | 1870 nM (active) | 148 nM (active) |  | 2640 nM (active) |  | 14800 nM (active) | 1480 nM (active) | 105 nM (active) | 469 nM (active) | 83.3 nM (active) | 264 nM (active) | 1180 nM (active) | 590 nM (active) | 662 nM (active) | 332 nM (active) | 1 nM (active) | 2350 nM (active) | 5900 nM (active) | 
3 | CC(C)Oc1ccc(C(=O)N[C@H](CNC(=O)CN(C)C)Cc2ccc(-c3cn4cccc([C@H](C)O)c4n3)cc2)cc1Cl | 264 nM (active) | 187 nM (active) | 209 nM (active) | inactive | 209 nM (active) | 74.3 nM (active) |  | 132 nM (active) |  | 743 nM (active) | 469 nM (active) |  |  |  |  | inactive | 235 nM (active) |  |  | 
4 | Oc1ccc(-c2ccc(-c3cc(Nc4cccc(CNC5CC5)c4)n[nH]3)cc2)c(O)c1 | 1180 nM (active) | 1180 nM (active) | 743 nM (active) | 833 nM (active) | 1870 nM (active) | 662 nM (active) | 1480 nM (active) | 1050 nM (active) | 743 nM (active) | 2640 nM (active) | 1050 nM (active) |  | 1180 nM (active) |  | 264 nM (active) | 1320 nM (active) | 1320 nM (active) | 3320 nM (active) | 2350 nM (active) | 590 nM (active)
5 | CON=C(C(=O)N[C@@H]1C(=O)N2C(C(=O)O)=C(Cn3ccc(=N)n3CCO)CS[C@H]12)c1csc(N)n1 | inactive | inactive | inactive |  | inactive | inactive | inactive |  | inactive | inactive | inactive | inactive | inactive | inactive | inactive |  |  | inactive |  | inactive
6 | CC(C)C[C@@H](C=O)NC(=O)[C@H](CC(C)C)NC(=O)[C@H](CC(C)C)NC(=O)OCc1ccccc1 (Cbz-Leu-Leu-Leu-aldehyde) | 105 nM (active) | 148 nM (active) | 83.3 nM (active) |  | 526 nM (active) | 148 nM (active) | 264 nM (active) | 235 nM (active) | 166 nM (active) | 469 nM (active) | 105 nM (active) | 469 nM (active) | 118 nM (active) | 187 nM (active) | 209 nM (active) | 469 nM (active) | 526 nM (active) | 590 nM (active) | 2350 nM (active) | 
7 | O=C1CSC(=O)N1C(CCc1ccncc1)COc1ccc(-c2cccc([N+](=O)[O-])c2)cc1 (stereo not given) | inactive | inactive | inactive | 46.9 nM (active) |  | 5900 nM (active) | 7430 nM (active) | 2640 nM (active) | inactive | 7430 nM (active) | inactive |  | 18700 nM (active) |  | inactive | 18700 nM (active) | 10500 nM (active) | 4180 nM (active) | 4180 nM (active) | 
8 | C[C@H]1C[C@H]2[C@@H]3CCC4=CC(=O)C=C[C@]4(C)[C@@H]3C(=O)C[C@]2(C)[C@@]1(O)C(=O)CO | inactive | inactive | inactive | inactive | inactive |  | inactive | inactive | inactive | inactive | inactive | inactive | inactive |  |  | inactive |  |  |  | 
9 | O=C(O)C=Cc1ccc(Cn2ccnc2)cc1 | inactive | inactive | inactive |  | inactive |  | inactive | inactive |  | inactive | inactive | inactive | inactive | inactive | inactive | inactive |  | inactive |  | 
10 | CCOC(=O)[C@H](CCc1ccccc1)N[C@@H](C)C(=O)N1[C@@H](C(=O)O)C[C@H]2CCC[C@@H]21 | 9350 nM (active) | 8330 nM (active) | 7430 nM (active) |  | 13200 nM (active) | 7430 nM (active) | 14800 nM (active) | 7430 nM (active) | 7430 nM (active) | 23500 nM (active) | 7430 nM (active) |  | 7430 nM (active) | 9350 nM (active) | 5260 nM (active) |  |  |  | 18700 nM (active) | 5260 nM (active)
11 | NC(=O)c1ncn([C@@H]2O[C@H](CO)[C@@H](O)[C@@H]2O)c1N | inactive | inactive | inactive | inactive |  |  | inactive |  |  | inactive |  |  | inactive |  |  | inactive |  | inactive | 2640 nM (active) | 
